# G9a block: qHTS Assay for Inhibitors of Histone Lysine Methyltransferase G9a; Histone-lysine N-methyltransferase EHMT2 (Homo sapiens), Q96KQ7; Potency, µM (series often up to 102 µM), for the others: at the top dose activity, negative = inhibition, usual class: inhibitors; 350,000 compounds, 8.8% hits; G9a H3K9 monomethylation, AlphaScreen, 2 h; note: % is set by controls: 0 for no effect and ±100 for the full control effect; nearly all actives have a fitted effect of over 75% in size
#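 AlphaScreen detection with an anti-monomethyl H3K9 antibody quantified product after a 2 h room-temperature reaction containing 500 nM biotinylated H3K9 peptide, 20 µM SAM and 20 nM enzyme, which had been preincubated 15 min with compound.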
# BAZ2B inh: qHTS Assay for Inhibitors of BAZ2B. Bromodomain adjacent to zinc finger domain protein 2B (Homo sapiens), Q9UIF8. AlphaScreen BAZ2B-H3K14Ac peptide displacement. Potency, µM (series often up to 114 µM), for inactives: at the top dose activity change, negative = inhibition, actives largely listed as inhibitors. 360,000 compounds, 4.4% hits. AID 504333, 2011; note: % is set by controls: 0 for no effect and ±100 for the full control effect; nearly all actives have a fitted effect of over 60% in size
#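 BAZ2B 50 nM plus b-H3(5-23)K14Ac 50 nM, PBS pH 7.4/0.01% Tween-20, 30 min RT; compound added (max 110 uM), 30 min RT; streptavidin donor/Ni-chelate acceptor beads 10 ug/mL final, 20 min dark; AlphaScreen read.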
# L3MBTL1 inh: qHTS Assay for the Inhibitors of L3MBTL1. 230,000 compounds, 0.66% hits. Lethal(3)malignant brain tumor-like protein 1 (Homo sapiens), Q9Y468. Potency, µM (series often up to 57.1 µM), inactives show top-dose activity, negative = inhibition, actives largely listed as inhibitors. AlphaScreen L3MBTL1–H3K9me1 peptide binding; note: % is set by controls: 0 for no effect and ±100 for the full control effect; nearly all actives have a fitted effect of over 60% in size
#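 Displacement of a biotinylated histone H3(1-15) peptide monomethylated at Lys9 (75 nM) from L3MBTL1 (50 nM) was measured by AlphaScreen after a 30 min room-temperature compound incubation; cefsulodin titration served as intraplate control.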
# JMJD2A Tudor: qHTS Assay for Inhibitors of JMJD2A-Tudor Domain | Lysine-specific demethylase 4A (Homo sapiens), O75164 | AlphaScreen JMJD2A-Tudor / H3K4me3 peptide binding | Potency, µM (doses to about 114 µM), for inactives: top-dose activity change, negative = inhibition, actives largely listed as inhibitors | 390,000 compounds, 4.4% hits | AID 504339, 2011; note: % is set by controls: 0 for no effect and ±100 for the full control effect; nearly all actives have a fitted effect of over 50% in size
# GLS inh: qHTS for Inhibitors of Glutaminase (GLS) | Glutaminase kidney isoform, mitochondrial (Homo sapiens), O94925 | GLS enzymatic activity, qHTS titration | Potency, µM (highest dose often 45.5 µM), for inactives: at the highest dose activity change, negative = inhibition, most hits filed as inhibitors | 410,000 compounds, 0.21% hits | AID 624170, 2012; note: % is set by controls: 0 for no effect and ±100 for the full control effect
#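 Two-point fluorescence kinetic (t0, 30 min RT) for hKGA; glutamate detected via glutamate oxidase–HRP–Amplex Red. Substrate: 1 mM L-glutamine solution; buffer 45 mM KH2PO4, pH 8.2.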
# HP1b binding inh: HTS for Inhibitors of HP1-beta Chromodomain Interactions with Methylated Histone Tails; AID 540317, 2011; 390,000 compounds, 0.56% hits; Potency, µM (titrated, usually from 114 µM), without a hit: at the top dose activity change, negative = inhibition, hits mostly inhibitors; AlphaScreen HP1-beta / biotin-H3K9me3 peptide binding; note: nearly all actives have a fitted effect of over 70% in size
#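 Compound inhibition of the preformed complex between 50 nM HP1-beta and 50 nM biotinylated H3K9me3 peptide was read by AlphaScreen. Buffer was PBS pH 7.4 with 0.01% Tween-20. Incubations ran 30 min at room temperature, with 10 ug/mL donor/acceptor beads.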
# Numbers without * were called inactive; ? = inconclusive; . = no result given; [ ] = dose if it differs, or a comment. Compounds with a hit are over-represented: about 10% of the library has one in this group of screens. Calls come from the whole dose curve; as a rule, active = well fitted curve in the direction sought with a large enough effect; inconclusive = small, poorly fitted or top-dose-only effect, or another doubt; inactive = no such curve, though single readings can be large; an effect the other way counts as inactive or inconclusive. Potency is the fitted concentration of half-maximal effect.
SMILES,G9a block,BAZ2B inh,L3MBTL1 inh,JMJD2A Tudor,GLS inh,HP1b binding inh
Oc1ccccc1C(=S)N1CCCCC1,10µM*,-4.1%,1.2%,3.0%,-8.9%,-17.5%
COc1ccc(C(NC(=O)/C=C/c2ccco2)c2ccc(OC)cc2)cc1,8.91µM*,50.1µM*,-11.0%,?,-2.2%,?
Cc1ccn2c(-c3csc(NCc4ccccc4)n3)c(C)nc2c1,5.01µM*,31.6µM*,-3.1%,56.2µM*,10.5%,?
FC(F)C(F)(F)Oc1cccc(-c2n[nH]c(=S)n2Cc2ccccc2)c1,2.7%[0.501 µM],-3.8%,-9.9%,-34.8%,-23.5%,-13.6%
CCOc1ccc(C(=O)NC(=S)Nc2ccc(N3CCC(C)CC3)cc2)cc1[N+](=O)[O-],10µM*,?,-35.8%,?,26.2%,-32.2%
CC/C(C)=N/Nc1nc2c(c(=O)[nH]c(=O)n2C)n1CCc1ccccc1,56.2µM*,-19.0%,-4.3%,-23.9%,4.0%,-4.2%
CCOc1ccc(NC(=S)Nc2ccc(OCc3ccccc3)cc2)cc1,2.8%[59 µM],?,-19.2%,-21.9%,-9.2%,-2.6%
Cc1nc2nc(SCC(=O)Nc3ccccc3Cl)nn2c(C)c1Cc1ccccc1,-3.6%[59 µM],-10.8%,.,-12.2%,-1.4%,22.3%
O=C(CCCN1C(=O)/C(=C\c2ccccc2)SC1=S)Nc1cccc(C(=O)O)c1,?,?,.,-32.5%,-8.9%,5.5%[57 µM]
Cc1cccc(CNC(=O)C2CCN(c3nc4ccc(Cl)cc4[nH]3)CC2)c1,-4.1%[59 µM],-3.5%,.,-30.8%,0.2%,11.5%[57 µM]
Fc1ccc(N=c2ssnc2Cl)c(F)c1,1.58µM*,50.1µM*,-4.4%,22.4µM*,?,5.62µM*
Cc1sc(N/N=C/c2cccnc2)nc1-c1ccccc1,.,?,-19.1%,50.1µM*,16.7%,-6.8%
Cc1cccn2cc(-c3cc4ccccc4oc3=O)nc12,.,-9.1%,60.0%,89.1µM*,7.6%,-13.2%
CCN(C(=S)NC(=O)Cc1ccc(OC)cc1)c1ccccc1,.,.,.,-4.1%,0.7%,1.9%
CCCCSc1nnc2c(n1)[nH]c1ccccc12,-2.6%[12.7 µM],?,.,22.4µM*,1.8%,23.1%
O=C1C2C3C=CC(C4CC34)C2C(=O)N1/N=C/c1ccc(-c2ccc([N+](=O)[O-])cc2)o1 (stereo not given),4.5%[59 µM],-11.6%,-11.0%,-1.3%,-3.0%,27.0%
O=C(NCc1ccc2c(c1)CCN2C(=O)c1ccc(F)cc1)c1ccc(Br)o1,-26.5%[59 µM],-22.6%,.,-30.0%,1.3%,17.6%
COc1ccc(C2CC(=O)N(Cc3ccccc3)c3c2c(C)nn3-c2nc(C)cc(C)n2)c(OC)c1 (stereo not given),-4.3%[59 µM],-20.9%,.,-12.9%,-2.2%,42.6%
COc1ccc(-c2cc(C(C)=O)c(C)n2CCC(=O)Nc2ccc(C)c(Cl)c2)cc1,-9.9%[59 µM],0.0%,.,-3.8%,1.9%,24.2%
CCOC(=O)c1ccc(NC(=O)CC2Nc3ccccc3NC2=O)cc1 (stereo not given),-25.3%[59 µM],-13.6%,.,-6.9%,3.6%,30.2%
CCOC(=O)c1cnc2ccc(C(=O)OC)cc2c1Nc1ccccc1CC,22.6%[59 µM],46.8%,.,8.3%,3.2%,56.9%
Cc1cccc(Cl)c1NNC(=O)Nc1c([N+](=O)[O-])c(C)nn1C,15.8µM*,-13.2%,.,-19.0%,16.4%,0.5%
Cc1cc([N+](=O)[O-])cnc1N1CCOCC1,4.8%,-6.8%,0.5%,-13.2%,3.0%,31.7%
COc1ccc(-n2c(=S)[nH]c3cc(C(=O)NCc4cccnc4)ccc3c2=O)c(OC)c1,?,-33.7%,.,-23.6%,-3.9%,0.0%
Cc1c(Cl)c(C(F)F)nn1CC(=O)NC1C(=O)N2C(C(=O)O)=C(CSc3nnnn3C)CSC12 (stereo not given),28.2µM*,-38.1%,.,-29.6%,-12.8%,6.5%
SMILES,G9a block,BAZ2B inh,L3MBTL1 inh,JMJD2A Tudor,GLS inh,HP1b binding inh
Cc1ccc(OCC(=O)Nc2ccc(N3CCN(S(C)(=O)=O)CC3)cc2)cc1,.,-4.2%,12.9%,-2.7%,-2.9%,9.6%
CN(C)c1ccc(NC(=O)CN2C(=O)CC(c3ccccc3)=Nc3ccccc32)cc1,2µM*,-5.0%,-5.2%,-11.3%,5.5%,6.9%
Cc1ccc(NC(=O)C(Cc2ccccc2)NS(=O)(=O)c2ccc3c(c2)c(=O)n(C)c(=O)n3C)cc1 (stereo not given),-19.0%[59 µM],?,.,-12.5%,-10.9%,-0.9%
CN(C)S(=O)(=O)c1ccc(=S)[nH]c1,1.41µM*,.,9.2%,56.2µM*,2.6%,?
CC(C)Oc1ccccc1/C=N/Nc1ccccc1[N+](=O)[O-],3.55µM*,5.62µM*,11.2µM*,14.1µM*,8.7%,?
COc1cccc2sc3ccc(C#CC4(N)CCCCC4)cc3c(=O)c12,.,-12.8%,-2.6%,-29.3%,-12.5%,36.2%
CCOC(=O)C1=C(SCC)c2cc3c(n2C1=O)CCCC3,7.94µM*,10µM*,25.1µM*,35.5µM*,-8.2%,?
O=C(Nc1ccc(S(=O)(=O)Nc2cnc3ccccc3n2)cc1)c1cc(F)c(F)cc1Cl,-0.1%,-19.7%,.,79.4µM*,-8.7%,5.5%
Oc1ccc(N=Nc2ccccc2C(F)(F)F)c2cccnc12,14.8%[2.33 µM],5.62µM*,.,10µM*,9.2%,1.8%
CC1(C#CC[N+]2(C)CCCCC2)CCC2C(O1)c1ccccc1OC2(C)C (stereo not given),3.16µM*,56.2µM*,.,-26.1%,-5.4%,?
CC(C)(C)OC(=O)N/N=C\c1ccc[nH]1,-1.8%,-6.0%,.,-9.8%,4.6%,26.9%
Cn1ncc(Br)c1C(=O)N1CCCC1,.,4.6%,.,-1.4%,19.5%,22.7%
O=C(O)/C=C(/CC(=O)O)C(=O)O,.,.,.,.,9.1%,.
CCN=c1scc(C)n1/N=C/c1cc(Br)c(O)c(Br)c1,10µM*,44.7µM*,-4.2%,?,-12.0%,?
Cc1ccn2c(-c3n[nH]c(=S)n3Cc3ccccc3)c(C)nc2c1,7.08µM*,-6.6%,5.0%,3.55µM*,12.4%,?

# Screening results (PubChem BioAssay)
